Bioassay records deposited in PubChem BioAssay by several laboratories.
CYP2C19 inhib: blockers of cytochrome P450 2C19 activity – biochemical, luminescence, ADME assay, primary screen; P33261; CYP2C19 Supersomes, luciferin-H EGE luminescence, 30 min; inhibition, % at 5 µM; hit rate 21% among 96,000;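 active = CYP2C19 inhibition above a set limit at 5 µM in the primary screen, cut at about 50% in these data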;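 note: plate controls were negative control wells for no effect and 2.5 mM tranylcypromine positive control for full effect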
Target sequence (P33261 whole entry, looked up): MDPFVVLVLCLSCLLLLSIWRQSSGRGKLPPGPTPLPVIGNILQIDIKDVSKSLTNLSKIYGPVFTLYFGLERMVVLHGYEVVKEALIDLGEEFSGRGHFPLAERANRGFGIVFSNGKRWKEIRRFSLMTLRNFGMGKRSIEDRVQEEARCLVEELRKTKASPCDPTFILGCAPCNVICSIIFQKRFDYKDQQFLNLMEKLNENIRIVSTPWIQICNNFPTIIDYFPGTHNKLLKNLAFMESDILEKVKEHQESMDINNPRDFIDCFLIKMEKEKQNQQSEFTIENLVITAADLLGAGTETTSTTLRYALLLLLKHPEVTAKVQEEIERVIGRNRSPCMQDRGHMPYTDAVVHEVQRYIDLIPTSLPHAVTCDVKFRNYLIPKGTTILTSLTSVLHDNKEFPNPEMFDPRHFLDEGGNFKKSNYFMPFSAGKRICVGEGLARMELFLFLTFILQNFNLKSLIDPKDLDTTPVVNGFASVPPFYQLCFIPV
EphB4 ephrin blk: EphB4-ephrin-B2 interaction antagonists, primary screen, biochemical, TNYL-RAW peptide probe, fluorescence polarization; Ephrin type-B receptor 4 (Homo sapiens), P54760; EphB4 LBD / TNYL-RAW-Alexa532 peptide; inhibition, % at 7 µM; hit rate 0.15% among 97,000;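 active = inhibition above the screen-wide mean inhibition plus 3 SD, cut at about 15% in these data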;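 note: 0% = DMSO wells and 100% = excess unlabeled TNYL-RAW peptide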
CYP2C9 inhib: blockers of cytochrome P450 2C9 activity – biochemical, luminescence, ADME assay, primary screen; AID 777, 2007; hit rate 20% among 96,000; CYP2C9 Supersomes, luciferin-H conversion; P11712; inhibition, % at 5 µM;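 active = blocking of liver enzyme CYP2C9 beyond about 50% at 5 µM, limit read from the data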
CYP2C9 act: human CYP2C9 activators, primary screen, biochemical, luminescence; Cytochrome P450 2C9 (Homo sapiens), P11712; recombinant CYP2C9, luciferin-H conversion; active compounds read high; factor 1 = untreated enzyme, 0 = blocked; AID 1024, 2008; hit rate 1.4% among 96,000; activation factor at 5 µM;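 active = activation factor of 2 or more for CYP2C9 at a 5 µM dose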;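 note: 0 = sulfaphenazole-blocked wells and 1 = vehicle-only wells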
CYP2C19 act: human CYP2C19 activators, primary screen, biochemical, luminescence | activation factor at 5 µM | AID 1025, 2008 | recombinant CYP2C19, luciferin-H EGE luminescence; active compounds read high; 0 = fully inhibited enzyme, 1 = untreated enzyme | Cytochrome P450 2C19 (Homo sapiens), P33261 | 96,000 tested, under 10 active;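 active = activation factor of at least 2 at 5 µM in the primary screen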;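 note: 0 = wells with 2.5 mM tranylcypromine and 1 = vehicle-only wells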
* marks the source's active call; other numbers are inactive results; nt = no result shown. Shown are actives, neighbours in structure and some others; about 27% of the full set was active somewhere.

SMILES	CYP2C19 inhib	EphB4 ephrin blk	CYP2C9 inhib	CYP2C9 act	CYP2C19 act
O=C(c1cc(-c2ccc3c(c2)OCO3)on1)N1CCOCC1	13	4	1	1	0.9
CCOC(=O)c1c(-c2ccc(C)o2)csc1NC(=O)CSc1nnnn1-c1ccccc1	80*	-5	96*	0	0.2
Cc1ccc(CNC(=O)C2CC(c3ccccc3[N+](=O)[O-])=NO2)cc1 (stereo not drawn)	23	-1	-31	1.3	0.8
O=C(COC(=O)C1CC1)Nc1ccc(OC(F)F)cc1	77*	4	16	0.8	0.2
O=C1C(Cl)=C(NCCCN2CCOCC2)C(=O)N1CCc1ccccc1	34	-7	78*	0.2	0.7
CCOC(=O)c1ccccc1NC(=O)CN(c1ccccc1OCC)S(C)(=O)=O	9	-7	13	0.9	0.9
COc1ccc(C)cc1-n1c(N)c(C#N)c(C#N)c1-c1ccc(OC)c(OC)c1OC	26	-1	50*	0.5	0.7
O=C1N/C(=N/Nc2ccccc2)S/C1=C\c1ccccc1	53*	-10	67*	0.3	0.5
COc1ccccc1-c1nnc2sc(-c3cc4ccccc4o3)nn12	33	-9	34	0.7	0.7
Nn1c(SCC(=O)N2CCN(S(=O)(=O)c3ccccc3)CC2)nnc1-c1cccs1	-2	1	-1	1	1
COc1ccc(C2=CC(c3sccc3C)n3nnnc3N2)cc1 (stereo not drawn)	82*	-3	91*	0.1	0.2
CCN(CC(=O)Nc1ccc2c(c1)OCCO2)c1ccc(S(=O)(=O)N2CCOCC2)cn1	-2	0	16	0.8	1
COc1ccc(-n2c(C)cc(C(=O)CSc3nn4c(=O)c(C(C)(C)C)nnc4s3)c2C)cc1	58*	-1	78*	0.2	0.4
Cc1onc(-c2ccccc2)c1C(=O)n1cccn1	41	2	7	0.9	0.6
CN(Cc1nc(-c2ccccn2)no1)S(=O)(=O)c1ccccc1	64*	10	15	0.8	0.4
CC(N=C1NS(=O)(=O)c2ccccc21)C(=O)NCc1ccc2c(c1)OCO2 (stereo not drawn)	58*	0	86*	0.1	0.4
CCOC(=O)CNC(=O)C1(c2ccccc2)CCCC1	31	-1	32	0.7	0.7
C=CCOC(=O)c1cc(-c2ccc(/C=C3\C(=O)NC(=O)C(C#N)=C3C)o2)ccc1Cl	24	3	61*	0.4	0.8
CCOC(=O)C1CCCN(c2c(NCc3ccco3)c(=O)c2=O)C1 (stereo not drawn)	-1	nt	5	0.9	1
N#C/C(=C\c1ccc(Oc2ccc(C(F)(F)F)cc2[N+](=O)[O-])cc1)c1nc2ccccc2[nH]1	18	-5	21	0.8	0.8
O=C(O)CCc1ccc(-c2cccs2)n1-c1ccc(C(=O)O)cc1	-12	-8	-103	2*	1.1
CC(=O)N(c1c(C)n(C)n(-c2ccccc2)c1=O)C1(C(=O)NC2CCCC2)CCCCC1	-16	nt	-20	1.2	1.2
O=C(COC(=O)Cc1ccc(S(=O)(=O)N2CCOCC2)s1)NCCc1ccccc1	33	3	60*	0.4	0.7
CCOC(=O)C1CCCN(C(=O)c2cc(Nc3ccc(OC)c(OC)c3)nc3ccccc23)C1 (stereo not drawn)	48	3	75*	0.3	0.5
Cc1ccc(S(=O)(=O)N2CCOCC2)cc1C(=O)OCC(=O)N1c2ccccc2NC(=O)C1(C)C	-17	-6	20	0.8	1.2
SMILES	CYP2C19 inhib	EphB4 ephrin blk	CYP2C9 inhib	CYP2C9 act	CYP2C19 act
O=S(=O)(NCC(c1cccnc1)N1CCOCC1)c1cccs1 (stereo not drawn)	nt	-6	nt	nt	nt
Cc1ccc(N=Nc2c(N)[nH]n3c(=O)c4c(nc23)CCCC4)cc1	-12	7	-13	1.1	1.1
Cc1ccc(C(=O)N2CCN(c3ccccc3)CC2)cc1S(=O)(=O)N1CCCC1	78*	nt	84*	0.2	0.2
Cc1ccc(F)cc1NC(=O)CCC(=O)c1cccs1	89*	8	44	0.6	0.1
CC(C)CN1C(=O)NC(NC(=O)c2cccnc2)(C(F)(F)F)C1=O (stereo not drawn)	9	-1	1	1	0.9
COc1ccc(CC(=O)NC(C)(C)C)cc1S(=O)(=O)N1CCOCC1	-13	2	5	1	1.1
COc1ccccc1NC(=O)N1CCN(c2ccccc2F)CC1	41	-8	-135	2.4*	0.6
Clc1ccc(Nc2ccc(-n3ccnc3)nn2)cc1Cl	100*	-5	99*	0	0
Cn1cnnc1SCC(=O)Nc1ccc(S(=O)(=O)N2CCCC2)cc1	-8	1	12	0.9	1.1
Cc1ccc(S(=O)(=O)N2CCN(S(=O)(=O)N(C)C)CC2)c(C)c1	34	-1	7	0.9	0.7
COc1cccc(CNC(=O)c2nnn(-c3ccc(OC(F)(F)F)cc3)c2N)c1	6	-2	-36	1.4	0.9
Cc1nc(NC2=NCN(Cc3cccnc3)CN2)nc2c(C)cccc12	-11	nt	-15	1.2	1.1
CC(C)CCOCc1nc2sc3c(c2c(=O)[nH]1)CCC(C)C3 (stereo not drawn)	54*	-2	72*	0.3	0.5
CC/C(=N\NC(=O)CSCc1ccccc1Br)c1ccc2c(c1)OCCO2	-11	3	-1	1	1.1
CCN(CC)C(=O)c1ccc(C(=O)c2ccccc2)cc1	13	-5	11	0.9	0.9
COc1ccc(S(=O)(=O)N2Cc3ccccc3CC2C(=O)Nc2nccs2)cc1 (stereo not drawn)	93*	1	nt	nt	0.1
CCOC(=O)c1c(Nc2ccccc2)sc(/C=C2\C=Nc3ccccc32)c1O	32	4	73*	0.3	0.7
CC(C(=O)NCc1ccc2c(c1)OCO2)N(c1ccccc1)S(C)(=O)=O (stereo not drawn)	38	0	10	0.9	0.6
Cc1ccc(S(=O)(=O)/N=C/c2ccco2)cc1	-13	3	-18	1.2	1.1
O=C(OCC(=O)c1ccccc1Br)c1ccccn1	0	4	-5	1	1
O=C(Cc1ccc(-n2c(=S)[nH]c3ccccc3c2=O)cc1)N1CCC(N2CCCCC2)CC1	-2	7	92*	0.1	1
COc1ccc(CN2CCN(S(=O)(=O)c3ccccc3)CC2)c(OC)c1	52*	1	60*	0.4	0.5
N#CCCn1c(SCC(=O)c2c[nH]c3ccccc23)nc2ccccc21	70*	3	44	0.6	0.3
Cc1ccc(Sc2cnc3ccccc3n2)cc1	10	4	19	0.8	0.9
